Activity calls are given as the source filed them. The rule behind the calls is not given here.
Experiment: Vero 76 cell cytotoxicity, dose response, cytotoxicity control for VEEV inhibitor project, set 9 (AID 651930)
Settings: Vero 76 cytotoxicity; series mostly up to 25 µM

SMILES	outcome
CCN1CCN(Cc2nc3ccc(-c4cccnc4)cc3c(=O)n2-c2ccccc2)CC1	inactive
O=c1nc(Nc2ccccc2OCc2ccccc2)sc2ncccc12	inactive
CCN1CCN(Cc2nc3ccc([N+](=O)[O-])cc3c(=O)n2C)CC1	inactive
